Assay results from paper PMC11006913.
Substitutions are numbered along the chain they refer to.

How the values were obtained:
Experiment in all cases: PBM; 200 nM protein, PBS
Conditions in all cases: dsDNA, one strand shown
PAX4 [1] = biological target: T1, PAX4 (Homo sapiens, UniProt O43316 9-242, R200K)
T1 sequence: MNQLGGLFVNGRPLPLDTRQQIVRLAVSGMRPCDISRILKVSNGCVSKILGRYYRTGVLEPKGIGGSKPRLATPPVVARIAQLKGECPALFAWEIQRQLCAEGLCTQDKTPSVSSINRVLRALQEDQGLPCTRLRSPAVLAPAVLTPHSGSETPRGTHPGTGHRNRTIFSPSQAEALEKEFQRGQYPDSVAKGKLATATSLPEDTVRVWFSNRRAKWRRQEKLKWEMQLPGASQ

PAX4 [2] = biological target: T2, PAX4 (Homo sapiens, UniProt O43316 9-242)
T2 sequence: T1 sequence with K192R

PAX4 [3] = biological target: T3, PAX4 (Homo sapiens, UniProt O43316 9-242, R200Q)
T3 sequence: T1 sequence with K192Q

PAX4 [4] = biological target: T4, PAX4 (Homo sapiens, UniProt O43316 9-242, F177V)
T4 sequence: T1 sequence with F169V, K192R

PAX4 [5] = biological target: T5, PAX4 (Homo sapiens, UniProt O43316 9-242, F177Y)
T5 sequence: T1 sequence with F169Y, K192R

PAX4 [6] = biological target: T6, PAX4 (Homo sapiens, UniProt O43316 9-242, R227W)
T6 sequence: T1 sequence with K192R, R219W

CRX = CRX (Homo sapiens, UniProt O43186 26-111, R41L)
PRRX1 = PRRX1 (Homo sapiens, UniProt P54821 80-166, F113S)
Sequence of PRRX1 (P54821 80-166 F113S): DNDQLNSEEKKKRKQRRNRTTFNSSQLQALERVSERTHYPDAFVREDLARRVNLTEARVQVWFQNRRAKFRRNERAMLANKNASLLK

Sequence of CRX (O43186 26-111 R41L): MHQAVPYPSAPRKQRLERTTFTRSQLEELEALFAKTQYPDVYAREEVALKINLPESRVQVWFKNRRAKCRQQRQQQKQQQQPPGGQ

Sequence	binding signal (PAX4 [1])	binding signal (PAX4 [2])	binding signal (PAX4 [3])	binding signal (PAX4 [4])	binding signal (PAX4 [5])	binding signal (PAX4 [6])	binding signal (CRX)	binding signal (PRRX1)
CGAATTAA	12 upbm affinity estimate (log intensity, higher = more binding, comparable within an allelic series)	12.6 upbm affinity estimate (log intensity, higher = more binding, comparable within an allelic series)	11.9 upbm affinity estimate (log intensity, higher = more binding, comparable within an allelic series)	10.6 upbm affinity estimate (log intensity, higher = more binding, comparable within an allelic series)	11.2 upbm affinity estimate (log intensity, higher = more binding, comparable within an allelic series)	11.1 upbm affinity estimate (log intensity, higher = more binding, comparable within an allelic series)	–	–
CGCCTGCA	9.25 upbm affinity estimate (log intensity, higher = more binding, comparable within an allelic series)	9.25 upbm affinity estimate (log intensity, higher = more binding, comparable within an allelic series)	9.33 upbm affinity estimate (log intensity, higher = more binding, comparable within an allelic series)	9.34 upbm affinity estimate (log intensity, higher = more binding, comparable within an allelic series)	9.3 upbm affinity estimate (log intensity, higher = more binding, comparable within an allelic series)	9.34 upbm affinity estimate (log intensity, higher = more binding, comparable within an allelic series)	–	–
TGTATTAA	11.7 upbm affinity estimate (log intensity, higher = more binding, comparable within an allelic series)	–	–	–	–	–	10.9 upbm affinity estimate (log intensity, higher = more binding, comparable within an allelic series)	–
CGTATTAG	11.8 upbm affinity estimate (log intensity, higher = more binding, comparable within an allelic series)	12.3 upbm affinity estimate (log intensity, higher = more binding, comparable within an allelic series)	11.4 upbm affinity estimate (log intensity, higher = more binding, comparable within an allelic series)	10.6 upbm affinity estimate (log intensity, higher = more binding, comparable within an allelic series)	11.1 upbm affinity estimate (log intensity, higher = more binding, comparable within an allelic series)	11.1 upbm affinity estimate (log intensity, higher = more binding, comparable within an allelic series)	10.6 upbm affinity estimate (log intensity, higher = more binding, comparable within an allelic series)	–
CTAATTCA	11.7 upbm affinity estimate (log intensity, higher = more binding, comparable within an allelic series)	12.2 upbm affinity estimate (log intensity, higher = more binding, comparable within an allelic series)	11.6 upbm affinity estimate (log intensity, higher = more binding, comparable within an allelic series)	10.5 upbm affinity estimate (log intensity, higher = more binding, comparable within an allelic series)	11 upbm affinity estimate (log intensity, higher = more binding, comparable within an allelic series)	11 upbm affinity estimate (log intensity, higher = more binding, comparable within an allelic series)	–	–
AGTGTTAG	10.5 upbm affinity estimate (log intensity, higher = more binding, comparable within an allelic series)	10.6 upbm affinity estimate (log intensity, higher = more binding, comparable within an allelic series)	–	9.92 upbm affinity estimate (log intensity, higher = more binding, comparable within an allelic series)	10 upbm affinity estimate (log intensity, higher = more binding, comparable within an allelic series)	10.1 upbm affinity estimate (log intensity, higher = more binding, comparable within an allelic series)	–	–
ATTGATTA	–	–	–	–	–	–	–	11.1 upbm affinity estimate (log intensity, higher = more binding, comparable within an allelic series)
CCGCGACC	9.37 upbm affinity estimate (log intensity, higher = more binding, comparable within an allelic series)	9.36 upbm affinity estimate (log intensity, higher = more binding, comparable within an allelic series)	9.36 upbm affinity estimate (log intensity, higher = more binding, comparable within an allelic series)	9.17 upbm affinity estimate (log intensity, higher = more binding, comparable within an allelic series)	9.23 upbm affinity estimate (log intensity, higher = more binding, comparable within an allelic series)	9.24 upbm affinity estimate (log intensity, higher = more binding, comparable within an allelic series)	–	–
GCCAGAGC	9.17 upbm affinity estimate (log intensity, higher = more binding, comparable within an allelic series)	9.13 upbm affinity estimate (log intensity, higher = more binding, comparable within an allelic series)	9.26 upbm affinity estimate (log intensity, higher = more binding, comparable within an allelic series)	9.3 upbm affinity estimate (log intensity, higher = more binding, comparable within an allelic series)	9.28 upbm affinity estimate (log intensity, higher = more binding, comparable within an allelic series)	9.34 upbm affinity estimate (log intensity, higher = more binding, comparable within an allelic series)	–	–
AATGCGAT	10.8 upbm affinity estimate (log intensity, higher = more binding, comparable within an allelic series)	11 upbm affinity estimate (log intensity, higher = more binding, comparable within an allelic series)	–	10.2 upbm affinity estimate (log intensity, higher = more binding, comparable within an allelic series)	–	–	–	–
ATAATGCG	11.6 upbm affinity estimate (log intensity, higher = more binding, comparable within an allelic series)	–	–	–	10.9 upbm affinity estimate (log intensity, higher = more binding, comparable within an allelic series)	10.9 upbm affinity estimate (log intensity, higher = more binding, comparable within an allelic series)	–	–
ATTAGCTA	11.4 upbm affinity estimate (log intensity, higher = more binding, comparable within an allelic series)	11.7 upbm affinity estimate (log intensity, higher = more binding, comparable within an allelic series)	11.4 upbm affinity estimate (log intensity, higher = more binding, comparable within an allelic series)	10.2 upbm affinity estimate (log intensity, higher = more binding, comparable within an allelic series)	10.6 upbm affinity estimate (log intensity, higher = more binding, comparable within an allelic series)	10.6 upbm affinity estimate (log intensity, higher = more binding, comparable within an allelic series)	–	–
TGGGCCCA	9.53 upbm affinity estimate (log intensity, higher = more binding, comparable within an allelic series)	9.41 upbm affinity estimate (log intensity, higher = more binding, comparable within an allelic series)	9.57 upbm affinity estimate (log intensity, higher = more binding, comparable within an allelic series)	9.2 upbm affinity estimate (log intensity, higher = more binding, comparable within an allelic series)	9.37 upbm affinity estimate (log intensity, higher = more binding, comparable within an allelic series)	9.35 upbm affinity estimate (log intensity, higher = more binding, comparable within an allelic series)	–	–
